Results from the supplement of paper PMC9254222.
In all, about 1,100 compounds were measured (“Wnt reporter firefly/Renilla luciferase ratio relative to plate median”: median about 1.1, highest 2% from about 1.6 on). This is one part of a sample in which the highest values are shown more often than they occur.

Tested on: HEK293T (UBE3A T485A transfected, BAR Wnt reporter)
Assay: Wnt reporter firefly/Renilla luciferase ratio relative to plate median (fold (linear ratio)); higher = more Wnt/beta-catenin reporter activation
Details: 24 h
In short: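 HEK293T cells carrying a transfected BAR firefly luciferase Wnt reporter, TK-Renilla and an expression plasmid were exposed to chemicals at 0.01–100 uM for 24 h, with dosing four hours after transfection. Readout used Dual-Glo luciferase. The firefly/Renilla ratio defined Wnt activity and raw Renilla defined cell health, each median-centred per plate. Figures are means of four biological replicates.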

SMILES	Wnt reporter firefly/Renilla luciferase ratio (concentration: 0.01 uM)	Wnt reporter firefly/Renilla luciferase ratio (concentration: 0.1 uM)	Wnt reporter firefly/Renilla luciferase ratio (concentration: 1 uM)	Wnt reporter firefly/Renilla luciferase ratio (concentration: 10 uM)	Wnt reporter firefly/Renilla luciferase ratio (concentration: 100 uM)
O=S(=O)([O-])C(F)(F)C(F)(F)C(F)(F)C(F)(F)F.[K+]		1.15	1.04	1.23	1.73
O=C(O)C(F)(F)C(F)(F)C(F)(F)C(F)(F)C(F)(F)C(F)(F)C(F)(F)F	1.29	1.71	1.19	1.41	1.46
NCCO.O=C(O)c1nc(Cl)ccc1Cl [Clopyralid-olamine]	0.868	0.94	1.18	1.56	2.61
CC(Oc1cccc(Cl)c1)C(=O)O (configuration not stated) [Cloprop]	1.31	1.51	1.12	1.28	1.45
Nc1ccc(Cl)cc1N [4-Chloro-1,2-diaminobenzene]		1.1	1.03	0.852	
C[C@]12C=CC3=C4CCC(=O)C=C4CC[C@H]3[C@@H]1CC[C@@H]2O [17beta-Trenbolone]		1.08	1.18	0.938	0.146
CCOC(=O)C(Cl)Cc1cc(-n2nc(C)n(C(F)F)c2=O)c(F)cc1Cl (configuration not stated) [Carfentrazone-ethyl]	1.07	0.973	0.982	0.945	1.28
COc1ccc(C(c2ccc(OC)cc2)C(Cl)(Cl)Cl)cc1 [Methoxychlor]	0.858	1.13	1.12	1.25	1.04
c1ccc(C2CO2)cc1 (configuration not stated) [Styrene oxide]		1.23	0.89	1.19	1.71
O=C(O)C(F)(F)C(F)(F)C(F)(F)C(F)(F)C(F)(F)C(F)(F)C(F)(F)C(F)(F)C(F)(F)C(F)(F)F [Perfluoroundecanoic acid]		1.11	0.936	0.954	0.68
O=C(O)C(F)(F)C(F)(F)C(F)(F)C(F)(F)C(F)(F)C(F)(F)C(F)(F)C(F)(F)C(F)(F)F		0.93	1.14	1.04	1.19
CCC(=NOC/C=C/Cl)C1=C(O)CC(C2CCOCC2)CC1=O (configuration not stated) [Tepraloxydim]	0.655	0.79	1.12	1.08	1.18
CO/C=C(/C(=O)OC)c1ccccc1Oc1cc(Oc2ccccc2C#N)ncn1 [Azoxystrobin]	1.4	1.25	1.04	0.786	0.984
CC(C)N(C(=O)COc1nnc(C(F)(F)F)s1)c1ccc(F)cc1 [Flufenacet]	0.973	0.746	0.898	0.605	0.254
CN1COCN(Cc2cnc(Cl)s2)C1=N[N+](=O)[O-] [Thiamethoxam]	1.14	1.19	1.01	0.971	1.2
CNC(=O)CSP(=S)(OC)OC [Dimethoate]	0.95	0.993	1.02	1.02	1.1
O=S(=O)([O-])C(F)(F)C(F)(F)C(F)(F)C(F)(F)C(F)(F)C(F)(F)C(F)(F)C(F)(F)F.[K+]		1.12	1.24	1.39	0.833
